About 83,000 compounds went through this panel and 20% of them were active in at least one assay; those are over-represented in the sample as a whole.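 For each line, cells grew in 96-well plates with the test compound present at a single concentration for 48 hours.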 Values without a mark were called inactive. Activity calls are given as the source filed them. How the source made its calls: active means growth percent below 10; inactive means the rest.
How the values were obtained:
Test in all cases: NCI-60 one-dose screen, 48 h (100 = growth as untreated, 0 = no growth, -100 = all killed)
Details in all cases: 10 µM unless noted
SR leukemia = test system: SR leukemia
OVCAR-5 ovarian = test system: OVCAR-5 ovarian
OVCAR-4 ovarian = test system: OVCAR-4 ovarian
SK-OV-3 ovarian = test system: SK-OV-3 ovarian
IGROV1 ovarian = test system: IGROV1 ovarian
OVCAR-3 ovarian = test system: OVCAR-3 ovarian
HS 578T breast = test system: HS 578T breast
NCI/ADR-RES ovarian = test system: NCI/ADR-RES ovarian
T-47D breast = test system: T-47D breast
MDA-MB-435 melanoma = test system: MDA-MB-435 melanoma
SW-620 colon = test system: SW-620 colon
MCF7 breast = test system: MCF7 breast
HCT-116 colon = test system: HCT-116 colon
HCC-2998 colon = test system: HCC-2998 colon
KM12 colon = test system: KM12 colon
OVCAR-8 ovarian = test system: OVCAR-8 ovarian
BT-549 breast = test system: BT-549 breast

Compound	growth (SR leukemia)	growth (OVCAR-5 ovarian)	growth (OVCAR-4 ovarian)	growth (SK-OV-3 ovarian)	growth (IGROV1 ovarian)	growth (OVCAR-3 ovarian)	growth (HS 578T breast)	growth (NCI/ADR-RES ovarian)	growth (T-47D breast)	growth (MDA-MB-435 melanoma)	growth (SW-620 colon)	growth (MCF7 breast)	growth (HCT-116 colon)	growth (HCC-2998 colon)	growth (KM12 colon)	growth (OVCAR-8 ovarian)	growth (BT-549 breast)
O=C(O)c1ccc(CO)o1	100%	108%	98.3%	116%	109%	112%	106%	116%	105%	109%	104%	84.1%	103%	111%	106%	–	–
Cc1[nH]c(-c2nc3ccccc3[nH]2)c(C)c1C(=O)N1CCc2sccc2C1	97.7%	83.5%	–	–	98.5%	95%	87.7%	93.2%	72.9%	94.9%	89%	90.2%	92.6%	110%	97.6%	91.2%	94.1%
COc1ccc(/C(C)=C(\c2ccc(Cl)cc2)c2ccc(OCCCN(C)C)cc2)cc1F	-19.7% (active)	72.6%	54.1%	81.9%	48.5%	63.5%	56.3%	77.1%	67.5%	29.4%	38.3%	13%	21.2%	48.2%	29.2%	–	88.3%
COc1ccc(O)c(-c2cc(-c3ccccc3)c(C#N)c(=O)[nH]2)c1	89%	124%	–	92.6%	98.8%	95.9%	89.6%	97.3%	79.3%	102%	105%	87.5%	89.7%	99.8%	90.8%	96.3%	70.6%
Cn1ccnc1C(=O)/C=C/c1ccc(C(=O)Nc2ccc(S(F)(F)(F)(F)F)cc2)cc1	1.8% (active)	10.2%	–	61.2%	22.3%	2.9% (active)	23.5%	5.47% (active)	27.8%	39.2%	12.5%	12.5%	3.62% (active)	5.66% (active)	16.6%	9.86% (active)	39.6%
Nc1nc(Nc2ccc(Cl)cc2)nn1S(=O)(=O)c1ccc(-c2ccc(F)cc2)cc1	85.5%	–	89.4%	–	76.2%	92.1%	79.6%	83.3%	68.6%	91%	95.5%	58.2%	75.1%	82.9%	61.2%	83.8%	108%
COc1ccc(OC)c(/C=C2\COc3ccc(O)cc3C2=O)c1	11.8%	98.7%	117%	102%	97.9%	102%	95.6%	100%	96.7%	29.1%	14.3%	19.7%	66.9%	112%	60.2%	–	93.5%
CCN(CC)CCOc1ccc(/C(=C(\C)c2ccc(OC)c(F)c2)c2ccc(Cl)cc2)cc1	29.8%	–	73.1%	91.1%	72.2%	89%	70%	82.3%	89.7%	60.3%	63.2%	70.3%	46.4%	78.6%	19.1%	76.7%	89%
COC1=CC(c2ccc[nH]2)=N/C1=C\c1[nH]c(C)c(C(=O)OCCn2cc(CCC[C@@H]3Cc4cc(O)ccc4C4CC[C@]5(C)[C@@H](O)CC[C@H]5C43)nn2)c1C (some centres undefined)	23.8%	88.9%	–	92.4%	95.7%	85.5%	65.1%	83.2%	102%	80%	56.3%	96%	81.6%	85.7%	66.9%	96.3%	–
CCn1c(Sc2nnc(NC(=O)CCN3CCCC3)s2)nc2c1c(=O)n(C)c(=O)n2C	111%	–	105%	–	115%	109%	100%	109%	102%	107%	105%	105%	105%	114%	109%	103%	110%
Cn1cc(-c2ccc3ncc(-c4ccc(CC(=O)Nc5cc(C(C)(C)C)nn5C)cc4)cc3c2)cn1	11.6% [30 µM]	46.2% [30 µM]	-21.8% [30 µM] (active)	12.6% [30 µM]	7.76% [30 µM] (active)	7.38% [30 µM] (active)	27.8% [30 µM]	-8.5% [30 µM] (active)	-3.95% [30 µM] (active)	2.73% [30 µM] (active)	22.2% [30 µM]	2.17% [30 µM] (active)	20.4% [30 µM]	29.6% [30 µM]	-40.1% [30 µM] (active)	–	-2.02% [30 µM] (active)
CN=C1C=CC(=C(c2ccc(N(C)C)cc2)c2ccc(N(C)C)cc2)C=C1	-10.9% (active)	17.4%	7.52% (active)	-15.6% (active)	-12.7% (active)	-42.2% (active)	32.6%	10.9%	3.04% (active)	-51% (active)	3.29% (active)	–	-7.21% (active)	-31% (active)	-76.2% (active)	–	-34.3% (active)
CCN(CC)S(=O)(=O)c1ccc(O)c(NC(=O)c2[nH]c(C)c(C(C)=O)c2CCc2ccc(Cl)cc2)c1	32.5%	92.7%	15.2%	37.8%	45.5%	24.1%	49.9%	50.5%	13%	43.4%	61.5%	43.8%	28.1%	76.3%	29.8%	–	40.5%
C=C1C(=O)O[C@H]2[C@H]1CC/C(COC(=O)/C=C\C(=O)NCc1ccc(Cn3c(=O)sn(CCCC)c3=O)cc1)=C\CC[C@@]1(C)O[C@@H]21	-24.7% (active)	–	-81.8% (active)	55.7%	-100% (active)	-80.5% (active)	-20.4% (active)	-9.25% (active)	-39% (active)	-73.9% (active)	-45.5% (active)	-43% (active)	-77.5% (active)	-80.3% (active)	-59.7% (active)	2.61% (active)	-73.3% (active)
C=C1C(=O)O[C@H]2[C@H]1CC/C(COC(=O)/C=C\C(=O)NCc1ccc(Cn3c(=O)sn(CCCI)c3=O)cc1)=C\CC[C@@]1(C)O[C@@H]21	-48% (active)	-83.9% (active)	-89.4% (active)	42.9%	-98.3% (active)	-93% (active)	-40.2% (active)	1.52% (active)	-48.3% (active)	-83.8% (active)	-76.3% (active)	-53.5% (active)	-48.8% (active)	-77.8% (active)	-77% (active)	–	-56.2% (active)
COc1cc2c(c(OC)c1OC)C(=O)/C(=C/c1cc(C)c(O)c(C)c1)S2	33.8%	65.2%	51.8%	–	45.7%	8.16% (active)	29.4%	14.1%	47.6%	-37.2% (active)	39.3%	21.7%	33.2%	46.4%	20.9%	–	56.9%
Cl.Fc1c[c-]c(-c2ccccn2)c(F)c1.[Pt].c1ccc([PH+](C[PH+](c2ccccc2)c2ccccc2)c2ccccc2)cc1	-25.4% (active)	-81.8% (active)	-93.4% (active)	–	-75.9% (active)	-93.8% (active)	-25.2% (active)	-38.8% (active)	-56.2% (active)	-83.3% (active)	–	-83.7% (active)	-83.4% (active)	-87.4% (active)	-82% (active)	-19.6% (active)	-85% (active)
CCn1c(Sc2nnc(NC(=O)CSC(=S)N3CCCCC3)s2)nc2c1c(=O)n(C)c(=O)n2C	44.8%	–	84%	–	78.5%	56.5%	91.4%	42.2%	86.9%	6.74% (active)	61.8%	91.9%	87.7%	81.9%	64.2%	92.8%	79.7%
N=C(N)c1ccc(-c2ccc(-c3ccc(Cl)c(Cl)c3)o2)cc1	-14.5% (active)	39.9%	-13.1% (active)	–	-64.6% (active)	-42.2% (active)	70.9%	35.1%	–	-42.1% (active)	-73.6% (active)	-68.9% (active)	-83% (active)	-75.7% (active)	-84.2% (active)	1.38% (active)	90%

Source: PubChem BioAssay (NCI)
